Many of the other results were omitted from the sample, so hits are more common in it than they were.
Pf Dd2 inh: inhibitors of Plasmodium falciparum Dd2 growth | AID 1347417 | Potency, µM (series often up to 28.9 µM), for the others: at the top dose activity, negative = inhibition, hits mostly inhibitors | P. falciparum Dd2 growth, SYBR Green, 72 h | 120,000 compounds, 4.3% hits; active means well fitted inhibition curve with a large enough effect;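 further: plate controls were DMSO vehicle for no effect and reference drug for full effect; nearly all actives have a fitted effect of over 65% in size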
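Infected erythrocytes (Dd2, 0.3% parasitemia, 2.5% hematocrit final) are added to compound in RPMI-1640/Albumax II medium, grown 72 h at 37C in low oxygen, then lysed with saponin/Triton-X containing SYBR Green and read by fluorescence.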
Numbers without * were called inactive; i = inactive; [ ] = remark or other dose. Potency means the concentration at half of the fitted maximal effect.

SMILES | Pf Dd2 inh
CC(C)NC(=O)N[C@H]1C[C@H]2C(=O)NC[C@@H](CCC(=O)N3CCc4ccccc43)N2C1 | -10%[44.1 µM]
CC1=C(c2ccc(C(C)C)cc2)S(=O)(=O)N=C1N1CCC(C(=O)NCc2ccccc2)CC1 | 0%
O=C(NCc1ccc(F)cc1)c1nc(-c2cccc(C(F)(F)F)c2)c2cnccn12 | 2.5µM*
Cc1cc(NC(=O)CN2C(=O)c3cccnc3Sc3ccccc32)ccc1Br | 11µM*
O=C1CCN(Cc2ccccc2OCC(O)CN2CCCCC2)CCN1 (stereo not drawn) | -8%
C[S+](=O)([O-])Nc1cccc(-c2cc3c(ccn3Cc3cccnc3)c(C3=CCOCC3)n2)c1 | i
Cc1ccc(-c2cn3c(n2)CO[C@@H](CNCc2ccc(-c4ccccn4)cc2)C3)cc1 | 13µM*
COc1ccc(C(=O)NCC2c3cc(OC)c(OC)cc3CCN2C(=O)Nc2ccccc2F)cc1 (stereo not drawn) | i
COCCCN1C(=O)c2[nH]nc(-c3ccccc3O)c2C1c1ccc(OCc2ccccc2)cc1 (stereo not drawn) | 8.9µM*
O=C(Nc1nc2n(n1)C(c1ccc(F)cc1)C=C(c1ccccc1)N2)c1ccco1 (stereo not drawn) | 10µM*
CC(=O)c1cccc(NC(=O)Cn2cnc3c2c(=O)n(C)c(=O)n3C)c1 | -21%
COc1ccccc1NC(=O)C1CCN(S(=O)(=O)c2ccc3c(c2)oc(=O)n3C)CC1 | -8%
Cc1ccc(CN2CCC3(CCNCC3)C2)c(Cl)c1Cl | 13µM*
COC(=O)CNC(=O)C1CCc2nnc(-c3ccccc3OC)n21 (stereo not drawn) | 37%
CCCNC(=O)NC[C@@H]1C=C(C)[C@H](Cc2nc3ccc(OC)cc3[nH]2)C[C@H]1C(C)C | 10µM*
C[C@@H]1CN(C(=O)c2ccc3c(c2)N(C)C(=O)CO3)C[C@@]1(O)C1CCC1 | -5%
C#CCOc1ccc(-c2nnc(Nc3cccc(C)c3)c3ccccc23)cc1 | -4%
Cc1ccc(C(=O)NCc2nnc3ccc(-c4ccccc4)nn23)c(C)c1 | 14%
Cc1cccc(-c2noc(CCC(=O)N3CCC(C)(c4noc(C)n4)CC3)n2)c1 | 20%
CC(C)NC(=O)N1CCNc2cnc(Nc3cccc(C(F)(F)F)c3)nc2C1 | -28%[44.1 µM]
COc1ccc2c(c1)CN(C1CCOCC1)CC[C@H]1COC(=O)N21 | 15%[44.1 µM]
COc1cccc(C2C(C(=O)Nc3ccc(C)cc3C)=C(C)Nc3nc4ccccc4n32)c1OC (stereo not drawn) | -12%
O=C(Cc1cccc(Cl)c1)N1CCC2(CC1)Cc1ccccc1NC2=O | i
COc1ccccc1OCc1nc2c(n1Cc1ccccc1)C(=O)N(CC1CC1)CCN2 | i
O=C(Cn1cncn1)N1CC[C@@H]2[C@@H](CCC(=O)N2CCCCO)C1 | -4%
SMILES | Pf Dd2 inh
Cc1cccc(-n2cc(CN3CC[C@H](CO)[C@@H](O)C3)cn2)c1 | -23%
c1cc(-c2nc(C3CCOC3)nn2Cc2ccc3c(c2)OCO3)[nH]n1 (stereo not drawn) | -12%
CSc1cccc(NC(=O)COc2cccc(-c3nnc4n3CCCC4)c2)c1 | 11µM*
Cc1nc2nc(SCC(=O)NC(C)c3ccccc3)nn2c(C)c1Cc1c(F)cccc1Cl (stereo not drawn) | 19%
Cc1cc(C)c(NC(=O)Cn2nnc(S(=O)(=O)c3ccc(C)c(C)c3)c2N)c(C)c1 | 6%
CC(=O)N1CCCC(c2nc(CCOCC3CC3)no2)C1 (stereo not drawn) | -10%
COCC(=O)N(C)Cc1cccc(C(F)(F)F)c1 | 23%[44.1 µM]
Cc1cccc(S(=O)(=O)c2cn(C)c3cc(N4CCN(c5ccccc5)CC4)c(F)cc3c2=O)c1 | 41%
O[C@H]1[C@H](NCc2cccc(C(F)(F)F)c2)[C@@H](c2ccc(N3CCOCC3)nc2)C[C@H]1O | i
NC(=O)[C@H](CC1CCCCC1)NC(=O)[C@@H]1CN(C(=O)c2cccnc2)CCN1C(=O)c1cccs1 | -15%
COc1ccc(-c2noc([C@@H]3C[C@@H](O)CN3Cc3ccc(CO)o3)n2)cc1 | i
CCS(=O)(=O)c1ncc(N(Cc2ccco2)Cc2sccc2C)c(C(=O)Nc2cc(C)ccc2C)n1 | 5.6µM*
COc1ccc(N2CCN(CC(O)COc3ccc(C(C)(C)C)cc3)CC2)cc1 (stereo not drawn) | -6%
CCOC(=O)CCNC(=O)N1CCc2c(nc(-c3ccccc3)[nH]c2=O)C1 | i
CCCOc1ccccc1CCNC(=O)CC1C(=O)N(C)C(=O)N1C (stereo not drawn) | -14%
O=C(NCc1ccccc1)C1CCN(c2ncnc3c2nc2n3CCCCC2)CC1 | 22%
CN(CC1CCOC1)C(=O)c1ccc(Br)o1 (stereo not drawn) | i[5.79 µM]
O=C(Cn1nc(N2CCN(c3ccccc3)CC2)ccc1=O)NCc1ccccc1F | 25%
Cn1nc(CN2CCOCC(CO)C2)c2c(Cl)cccc21 (stereo not drawn) | -13%
Cc1ccc(N2CCC(N[C@@H]3CC[C@@H](N)C3)CC2)cc1Cl | 13µM*
c1ccc(Nc2cc3c(cn2)CN(Cc2ccn[nH]2)CCN3)cc1 | i
CC1=CCN(Cc2ccc(OCC(O)CN3CCN(C)CC3)cc2)CC1 (stereo not drawn) | 7%
C[S+](=O)([O-])N1Cc2ccccc2CC2(CCCN2Cc2ccccc2)C1 (stereo not drawn) | -26%
Cc1ccc(-c2nc3n(n2)C(c2ccccc2C)C=C(c2ccc(Cl)cc2)N3)cc1 (stereo not drawn) | 5µM*
CCn1c(SCC(=O)Nc2cc(Cl)ccc2OC)nc2c([nH]c3ccccc32)c1=O | i
SMILES | Pf Dd2 inh
Cc1nc2cc(C(=O)N3CCN(c4ccccc4C#N)C(=O)C3)ccc2s1 | -6%
Cc1cc(Nc2cccc(Cl)c2)nc2ccc(NC(=O)c3cncc(Br)c3)cc12 | 2.8µM*
Cc1ccc(Cn2cc(S(=O)(=O)c3cccc(Cl)c3)c(=O)c3cc(F)c(N4CCOCC4)cc32)cc1 | 21%
CCN(CC)C(=O)c1c(-c2ccccc2)noc1[C@H](C)O | -8%[44.1 µM]
Cc1cc(C)nc(-n2nc(C)c3c2NC(=O)CC3c2cccc(O)c2)n1 (stereo not drawn) | 0%
O=C(Nc1ccc(Br)cc1F)N1CCC(CN2CCc3ccccc3C2)CC1 | 6%
Cc1ccc(N2CC(NC(=O)c3cccs3)CC2=O)cc1C (stereo not drawn) | i
Cc1cccc(CN2C(=O)c3ccccc3S(=O)(=O)c3ccc(C(=O)NC4CCCCC4)cc32)c1 | -4%
COC(=O)c1ccccc1NC(=O)CCCN1C(=O)C(c2ccccc2)Oc2cccnc21 (stereo not drawn) | -15%
COc1ccc(C2Cn3cnc(C(=O)N4CCC(C(=O)Nc5ccc(C)cc5C)CC4)c3CO2)cc1 (stereo not drawn) | -9%
Cc1ccc2oc3c(c(=O)c2c1)C(c1ccc(F)cc1)N(c1nc(C)c(C)s1)C3=O (stereo not drawn) | 3%
NC(=O)[C@@H]1CN(C(=O)c2ccccc2F)C[C@H]1COc1ccccc1 | 9%
COc1cc(C(=O)N2CCN(CCc3ccncc3)CC2)cc(OC)c1OC | 14%
COC1CN(c2cccc(F)c2)C12CCN(C(=O)C1CCCCC1)CC2 (stereo not drawn) | 10µM*
CCCNC(=O)c1cc2sc(C)c(CN3CCCCC3)c2[nH]1 | -24%
O=C(NCc1ccccc1)c1cnc2n1CCN(Cc1ccc(F)cc1)CC2 | -22%[44.1 µM]

Screening data (PubChem)
